DAX1 inh-1 = DAX1 (NR0B1) inhibition, primary screen; inhibition, % at 6.8 µM; HEK293T StAR-luciferase reporter, SF-1/DAX-1 repression relief; AID 652010; hit rate 1.1% among 370,000;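 active = inhibition above the mean over all tested compounds plus 3 SD, cut at about 3.6% in these data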;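 also: higher inhibition means more luminescence from relief of DAX-1 repression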
ssDAF-12 act = activates DAF-12 receptor from parasite S. stercoralis | AID 652126 | HEK293 ssDAF-12/GRIP1 lit1-tk-luc reporter, luminescence; % of 3 µM dafachronic acid response | hit rate 1% among 370,000 | activation, % at 6.8 µM;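 active = activation above the mean over all tested compounds plus 3 SD, cut at about 0.9% in these data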
DAX1 inh-2 = inhibits human nuclear receptor DAX1 | hit rate 0.99% among 340,000 | P51843 | HEK293 Gal4-DAX1 luciferase reporter, luminescence | inhibition, % at 6.75 µM | AID 504766;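 active = inhibition above the mean over all tested compounds plus 3 SD, cut at about 4.2% in these data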;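 also: inhibition shows as a rise in luminescence from relieved DAX1 repression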
hcDAF-12 act = activates DAF-12 receptor from parasite H. contortus | hit rate 1.4% among 370,000 | activation, % at 6.8 µM | AID 652067 | HEK293 hcDAF-12 lit1-tk-luc reporter, luminescence; 0% DMSO, 100% Δ7-dafachronic acid;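 active = activation above the mean of all tested compounds plus 3 SD, cut at about 5.5% in these data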
hgDAF12 agonist = activates the H. glycines DAF-12 receptor ligand-binding domain | HEK293 GAL4-hgDAF12 UAS-luciferase reporter, agonist luminescence; normalized to butyrate control | activation, % at 6.8 µM | hit rate 1.8% among 370,000 | AID 687014;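 active = activation above a cutoff set at the mean of all screened compounds plus 3 SD, cut at about 10% in these data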
LXRb hcDAF ctr = counter-screen for hcDAF-12 agonists: agonists of human LXR-beta; shares compounds with hcDAF-12 act; HEK293 Gal4-LXR tk-luc reporter, luminescence, 24 h; normalized: DMSO 0%, positive control 100%; activation, % at 6.8 µM; 3,400 tested, under 10 active;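 active = mean percent activation of the reporter above a cutoff set as the average over tested compounds plus their standard deviation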
Target sequence (P55055 whole entry, looked up, the tested form may be a part): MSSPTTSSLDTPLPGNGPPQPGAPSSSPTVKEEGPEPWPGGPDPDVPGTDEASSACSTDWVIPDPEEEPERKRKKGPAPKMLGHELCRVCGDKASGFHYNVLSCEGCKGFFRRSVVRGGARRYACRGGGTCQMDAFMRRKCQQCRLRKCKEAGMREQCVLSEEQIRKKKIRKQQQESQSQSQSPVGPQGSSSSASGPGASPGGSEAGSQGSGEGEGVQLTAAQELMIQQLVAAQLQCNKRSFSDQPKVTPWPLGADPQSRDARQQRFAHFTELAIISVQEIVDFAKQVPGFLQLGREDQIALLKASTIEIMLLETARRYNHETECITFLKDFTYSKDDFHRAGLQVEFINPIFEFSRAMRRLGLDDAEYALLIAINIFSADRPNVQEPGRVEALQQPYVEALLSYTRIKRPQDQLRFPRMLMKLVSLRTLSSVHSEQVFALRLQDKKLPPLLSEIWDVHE
hcDAF12 ag = confirmation of H. contortus DAF-12 agonists; shares compounds with hcDAF-12 act; hit rate 61% among 3,400; HEK293 hcDAF-12 lit1-tk-luc reporter, luminescence; % of Δ7-dafachronic acid response; activation, % at 6.8 µM;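 active = mean activation across triplicate tests above the threshold derived from the earlier primary screen, cut at about 5.5% in these data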
hgDAF12 conf = hgDAF-12 agonism, confirmation assay | activation, % at 6.8 µM | shares compounds with hgDAF12 agonist | hit rate 80% among 3,300 | AID 743050 | HEK293 GAL4-hgDAF12 luciferase reporter, agonist mode; percent of butyrate response;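 active = mean activation over triplicate wells above the hit cutoff derived from the earlier primary screen, cut at about 11% in these data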
LXRb DAF12 ctr = activates human LXR-beta, counter-screen for DAF-12 agonists; shares compounds with hgDAF12 agonist; HEK293 Gal4-LXR luciferase reporter, 24 h; activation, % at 6.8 µM; 3,300 tested, under 10 active; AID 743051;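 active = mean activation of the triplicate above a set limit carried over from the primary screen, none filed active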
A number is an active result; 0 = inactive; - = no result shown. Rows were chosen to be rich in hits. Some 4.1% of all compounds tested hit in one or more screens of this group.

SMILES	DAX1 inh-1	ssDAF-12 act	DAX1 inh-2	hcDAF-12 act	hgDAF12 agonist	LXRb hcDAF ctr	hcDAF12 ag	hgDAF12 conf	LXRb DAF12 ctr
CCc1c(-c2ccccc2)nc2sc3c(c2c1N)CCCC3	0	0	0	0	0	-	-	-	-
Nc1nc(-c2cccnc2)nc2sc3c(c12)CCCC3	4.5	1.5	0	8.7	19.6	0	0	15.4	0
Cc1occc1C(=O)N/N=C/c1ccc(-c2ccccc2)cc1	0	1.1	0	7.9	19	0	0	21	0
O=C(Nc1ccc2ccccc2n1)c1ccccc1Br	0	3.8	0	16	19	0	9.5	18	0
CCN(CC)C(=O)CC[C@H]1CC[C@]2(CCCN(Cc3ccc(OC)cc3)C2)O1	0	0	-	0	0	-	-	-	-
Cc1nc(NC(=S)NC(=O)c2ccccc2)sc1C	0	0	5.3	8.0	13.9	0	15.4	13.6	0
COc1ccc(-c2ccc(-c3nnn(CC(C)=O)n3)cc2)cc1	0	0	0	0	0	-	-	-	-
COc1ccccc1C=NN=Cc1ccccc1O	0	0	0	0	0	-	-	-	-
O=C(NC1CCCCC1)C(C1CC1)n1c(=O)c(-c2cc3ccccc3[nH]2)nc2ccccc21 (stereo not given)	0	0	-	0	0	-	-	-	-
Cc1c(C(C)(C)C)sc(=NC(=O)c2ccccc2O)n1C	0	0	0	6.9	14	0	14	15	0
Cn1c(NC(=O)CCc2ccccc2)cc(=O)n(C)c1=O	4.1	1.6	0	9.4	14.1	0	7.5	12.8	0
C=CCn1cnc2c(sc3nc(C)cc(C)c32)c1=O	0	0	0	0	0	-	-	-	-
CCOc1ccc(NC(=O)c2nsc(Cl)c2Cl)cc1	4.4	0.9	0	7.2	18	0	6.6	18	0
Cn1c(CNC2CCCCC2)nc2ccccc21	0	0	0	0	0	-	-	-	-
CC(C)S(=O)(=O)c1cnc(-c2ccccn2)nc1N	0	0	0	0	0	-	-	-	-
CSc1ccccc1OCc1cc(C(=O)NC(C)Cc2cccc(C)n2)no1 (stereo not given)	0	0	0	0	0	-	-	-	-
O=C(Nc1ccc2ccccc2n1)c1ccccc1	0	1.1	0	13	20	0	12	21	0
c1ccc([C@H]2CN3C(=N2)Sc2ccccc23)cc1	0	2.5	0	13	16	0	15	24	0
O=C(CSc1nnc(-c2ccco2)n1-c1ccc(Cl)cc1)Nc1ccc(S(=O)(=O)Nc2nccs2)cc1	0	0	-	0	0	-	-	-	-
O=[N+]([O-])c1ccccc1/C=C/c1ccc2ccccc2n1	0	2.1	7.1	18	16	0	12	20	0
COc1ccc2nc(SCC(C)=O)c(C#N)cc2c1	3.9	2.5	5.9	12	19	0	11	25	0
CC(=Nc1ccccc1)c1sc2ccccc2c1O	0	2.1	0	20	17	0	11	26	0
c1csc(-c2noc(CN3CCc4sccc4C3)n2)c1	0	0	0	0	0	-	-	-	-
O=C1[C@@H](CCc2ccccc2)[C@@H]2c3ccccc3C=NN2[C@@H]2c3ccccc3C=NN12	0	0	-	0	0	-	-	-	-
O=C(Nc1ccc2c(c1)CCC2)c1cc2ccccc2o1	0	1.6	0	7.9	16.9	0	0	21.6	0
SMILES	DAX1 inh-1	ssDAF-12 act	DAX1 inh-2	hcDAF-12 act	hgDAF12 agonist	LXRb hcDAF ctr	hcDAF12 ag	hgDAF12 conf	LXRb DAF12 ctr
Cc1ccc(-c2cc(-c3ccccc3)c(C#N)c(N)n2)o1	0	0	0	0	0	-	-	-	-
CCOc1ccccc1-c1cc(NC)ncn1	0	0	-	0	0	-	-	-	-
CN1CCN(c2ccccc2NC(=O)c2cc3ccccc3o2)CC1	0	0	0	0	0	-	-	-	-
Cc1ccc2nc(NC(=O)c3ccccc3F)sc2c1	0	1.6	0	12.7	18.7	0	14.9	20.3	0
CC1=NC(=O)C(N=Nc2cccc(O)c2)N1c1ccccc1 (stereo not given)	0	0	0	9.3	14	0	12	16	0
O=[N+]([O-])c1ccc(CSc2nnc(-c3cccc(Cl)c3)n2Cc2ccco2)cc1	0	0	-	0	0	-	-	-	-
CN(C)C=Nc1ccc2nn(-c3ccccc3)nc2c1	4.4	1.2	0	6.7	15	0	8.2	22	0
COc1ccc(NC(=S)Nc2cc(C)ccn2)c(OC)c1	0	1.5	0	14	14	0	12	19	0
N/C(=N\OC(=O)c1cccc2ccccc12)c1cccnc1	0	1.6	0	12.0	14.4	0	9.0	12.3	0
COc1ccc(N=c2oc3ccc(OC)cc3cc2-c2nc3ccccc3[nH]2)cc1	0	2.5	0	6.7	15	0	0	10	0
Cc1cc(O)c(NC(=O)c2cccc([N+](=O)[O-])c2)cc1C	0	2.5	0	7.0	17	0	9.2	11	0
Cc1cc(N2CCN(CC(C)(C)O)C[C@@H]2C)ccc1N1CCN(CC(C)(C)O)[C@H](C)C1	0	0	-	0	0	-	-	-	-
CC(=O)Nc1sc2c(c1-c1nc3ccccc3s1)CCCN(C(C)C)C2	-	7.3	-	42	24	0	21	0	0
COc1ccc2c(c1)CCc1c-2n[nH]c1C(=O)NCCC(C)C	4.0	0	0	6.8	15	0	0	17	0
Cn1c(NC(=O)c2ccc(F)cc2)nc2ccccc21	0	1.9	0	13.9	19.0	0	14.5	21.2	0
Clc1ccccc1Nc1nnc(-c2ccncc2)s1	4.4	0	0	11	17	0	6.7	17	0
COc1ccc(S(=O)(=O)Nc2ccc3c(c2)C(=O)N([C@H](C)CO)C[C@H](C)[C@@H](CN(C)C(=O)Nc2ccccc2)O3)cc1	0	0	0	0	0	-	-	-	-
COc1ccccc1-c1noc(-c2cccs2)n1	0	0	0	8.7	19	0	0	23	0
COc1ccc(CN(CCN2CCOCC2)C(=O)c2cc(F)ccc2F)cc1OC	0	0	-	0	0	-	-	-	-
O/N=C/c1ccc(OCc2ccccc2F)c(Cl)c1	0	0	0	6.7	19.0	0	0	17.1	0
O=C(c1cnn(-c2ccccc2)c1)c1cc(F)ccc1O	0	0	0	0	0	-	-	-	-
Nc1cccc(O)c1	0	0	0	0	0	-	-	-	-
CCOC(=O)N1CCN(S(=O)(=O)N2CCCC(C(=O)NCc3ccc(C)cc3)C2)CC1 (stereo not given)	0	0	0	0	0	-	-	-	-
COc1cc(CN2C[C@@H](CO)O[C@@H](n3cnc4c(N(C)C)ncnc43)C2)cc(OC)c1OC	0	0	-	0	0	-	-	-	-
Cc1nc(-c2ccccc2)nc(-c2ccccc2)n1	0	0	0	0	0	-	-	-	-
